# HTR5A inv ag = HTR5A inverse agonists in luminescence cell assay, primary screen, counter-screen for OPRM1-OPRD1 heterodimer inverse agonist project, full-deck HTS; 5-hydroxytryptamine receptor 5A (Homo sapiens), P47898; HTR5A cell line, inverse agonism; inhibition, % at 9.3 µM; 340,000 tested, 0.083% active; AID 504634, 2011; in the data active = inhibition mostly above about 23%, no sharp cut-off; inactive = mostly below about 18%;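 also: 0% = cells with DMSO and 100% = no-cell wells with DMSO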
# HTR5A ag = HTR5A agonists in luminescence cell assay, primary screen, counter-screen for OPRM1-OPRD1 heterodimer agonist project, full-deck HTS | 5-hydroxytryptamine receptor 5A (Homo sapiens), P47898 | cell-based | activation, % at 9.3 µM | 340,000 tested, 0.61% active; in the data active = activation mostly above about 9.5%, no sharp cut-off; inactive = mostly below about 7.6%;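 also: 0% = cells with vehicle only and 100% = reference agonist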
# MOR-DOR ag-1 = agonists of OPRM1-OPRD1 heterodimerization, primary screen, cell-based, luminescence; activation, % at 9.3 µM; cells; 340,000 tested, 0.3% active;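 also: 0% = vehicle-treated cells and 100% = reference agonist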
# Target sequence (P35372 whole entry, looked up): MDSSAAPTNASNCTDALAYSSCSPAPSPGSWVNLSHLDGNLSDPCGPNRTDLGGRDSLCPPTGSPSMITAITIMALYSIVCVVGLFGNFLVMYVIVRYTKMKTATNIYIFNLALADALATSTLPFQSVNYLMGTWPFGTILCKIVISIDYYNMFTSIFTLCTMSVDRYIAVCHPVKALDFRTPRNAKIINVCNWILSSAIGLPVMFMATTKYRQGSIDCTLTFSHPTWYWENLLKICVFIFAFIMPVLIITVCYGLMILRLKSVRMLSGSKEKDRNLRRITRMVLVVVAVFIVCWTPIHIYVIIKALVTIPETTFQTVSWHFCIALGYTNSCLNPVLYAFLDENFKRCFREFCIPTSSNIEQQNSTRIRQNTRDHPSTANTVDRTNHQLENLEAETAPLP
# Target sequence (P41143 whole entry, looked up): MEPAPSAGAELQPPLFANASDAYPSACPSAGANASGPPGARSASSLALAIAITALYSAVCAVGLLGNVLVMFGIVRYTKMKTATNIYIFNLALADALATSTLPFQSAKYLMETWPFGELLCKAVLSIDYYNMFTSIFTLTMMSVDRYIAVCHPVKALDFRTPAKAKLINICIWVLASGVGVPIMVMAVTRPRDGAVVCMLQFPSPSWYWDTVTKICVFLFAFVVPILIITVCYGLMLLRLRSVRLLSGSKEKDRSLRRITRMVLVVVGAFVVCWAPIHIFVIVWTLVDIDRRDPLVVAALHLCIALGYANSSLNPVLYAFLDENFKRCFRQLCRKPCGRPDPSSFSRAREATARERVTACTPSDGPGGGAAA
# OPRM1-OPRD1 inv = inverse agonists of MOR-DOR heterodimerization, primary screen, cell-based, luminescence; Mu-type opioid receptor (Homo sapiens) + Delta-type opioid receptor (Homo sapiens), …; cell-based MOR-DOR heterodimer luminescence, inverse agonism; inhibition, % at 9.3 µM; 340,000 tested, 0.21% active; in the data active = inhibition above about 22%, passing the limit was not always enough;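 also: 0% = cells with DMSO and 100% = wells without cells with DMSO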
# m5-HT2A agonist = mouse Htr2a agonists via beta-arrestin recruitment, primary screen, cell-based, luminescence. 5-hydroxytryptamine receptor 2A (Mus musculus), P35363. CHO-K1 mHTR2A beta-arrestin complementation; percent of 30 µM serotonin response. activation, % at 7.6 µM. 360,000 tested, 0.66% active. AID 624169, 2012;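 active = activation above a run cutoff, the mean activation of all tested compounds plus 3 SD, cut at about 14% in these data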;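 also: 0% = plate median of compound wells and 100% = 30 µM serotonin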
# MOR-DOR ag-2 = OPRM1-OPRD1 heterodimerization promoters, counter-screen for HTR5A agonist project, cell-based, luminescence | shares compounds with HTR5A ag | U2OS counter-screen cells, complementation luminescence, 3 h | activation, % at 9.3 µM | 800 tested, 13% active
# HTR5A ag conf = HTR5A agonists, retest of hits, confirmation, cell-based, luminescence | shares compounds with HTR5A ag | HTR5A agonist cell assay | activation, % at 9.3 µM | 800 tested, 17% active | AID 504915, 2011; in the data active = activation above about 17%;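 also: 0% = cells with vehicle only and 100% = full reference agonist response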
# The depositor's hits bear a star; / = no result shown; ! = a repeat was not active. Only some compounds are listed: those with a hit (about 1.6% of all), similar ones and a draw of the others. Rule as the data show it, unless noted: active = activation above about 18%; inactive = the rest.
SMILES,HTR5A inv ag,HTR5A ag,MOR-DOR ag-1,OPRM1-OPRD1 inv,m5-HT2A agonist,MOR-DOR ag-2,HTR5A ag conf
COc1ccc(/C=N/NC(=O)c2ccn[nH]2)cc1COc1ccc(F)cc1,1.4,0.1,1.0,-5.3,-1.9,/,/
COCCN1C(=O)CSCC1(C)C(=O)NC(C)C (stereo not drawn),/,/,/,/,1.5,/,/
CCCc1c(C(=O)N/N=C(\C)c2ccccn2)nnn1-c1nonc1N,/,/,/,/,-4.6,/,/
O=C(Nc1cccn2nc(COCCO)nc12)C(c1ccccc1)c1ccccc1,/,/,/,/,12.9,/,/
CC(OC(=O)c1ccco1)C(=O)Nc1ccc(C(F)(F)F)cc1 (stereo not drawn),-48.8,19.8*,-1.1,4.7,-1.2,3.0,-3.6
Cc1cccc(N(C)c2cc(-c3ccc(F)cc3)nc3ccnn23)c1,/,/,/,/,-5.5,/,/
COc1ccc(N2CCN(C(=O)C(Cc3ccccc3)n3cccc3)CC2)cc1 (stereo not drawn),6.9,2.4,0.5,-2.9,2.3,/,/
COc1cc(/C=C/C(=O)O)cc(OC)c1OC,-137.7,38.5*,-0.7,3.9,-6.8,0.7,-3.5
CCS(=O)(=O)N1CCC2(CC1)OCCN2S(=O)(=O)c1ccccc1,/,/,/,/,-1.0,/,/
CN(C)CCCN(C(=O)CCOc1ccccc1)c1nc2ccc(F)cc2s1,-52.1,17.6*,-1.5,7.4,-9.5,3.2,-2.4
Cc1ccc(N(CC(=O)Nc2c(C)n(C)n(-c3ccccc3)c2=O)S(C)(=O)=O)c(C)c1,5.2,2.2,0.1,-0.3,0.3,/,/
Cc1ccc(S(=O)(=O)NCC(=O)N2CCCC2)cc1,16.6,-1.7,3.8,-20.3,6.9,/,/
COc1cccc(-c2csc(N3CCN(C(=S)Nc4ccccc4)CC3)n2)c1,-51.6,22.2*,3.1,-18.3,3.0,-1.9,-6.8
CCOc1cc(C(=O)OCc2cccc(OC)c2OC)ccc1OCC(=O)N1CCOCC1,8.1,11.3,-2.5,12.2,0.3,/,/
O=C(C1=C[C@H](c2csc3ccccc23)C[C@H](OCCCCO)O1)N1CCN(Cc2ccc3c(c2)OCO3)CC1,3.1,-2.0,0.2,-1.2,1.4,/,/
COc1ccc(C(C)=O)cc1CS(=O)(=O)CC(=O)NCCc1c[nH]c2ccccc12,-48.8,17.6*,-0.9,3.5,-12.1,1.3,5.1
COCC(=O)N1C[C@@H](C)[C@@H](OC)CN(C)C(=O)c2ccc(NC(=O)c3cnccn3)cc2OC[C@H]1C,/,/,/,/,1.5,/,/
O=C(NCc1ccccc1)C(CCc1ccccc1)n1c(=O)c(-c2ccccc2)nc2ccccc21 (stereo not drawn),/,/,/,/,-2.4,/,/
COC(=O)c1ccccc1NC(=O)Nc1cc(C(C)(C)C)on1,-4.2,1.1,-1.0,5.8,6.6,/,/
O=C(NCCCNC(=O)c1ccccn1)c1ccc(Cl)cc1,-51.7,18.2*,0.4,-2.4,-3.2,0.4,4.4
CCn1c(NC(=O)c2cccc(Cn3cc(Cl)cn3)c2)nc2ccccc21,-50.9,19.7*,0.0,0.2,-7.1,6.4,11.7
CCCCCCCCN1C(=O)[C@H](CC(=O)N2CCCCC2)C[C@@]2(C(=O)OC)CCCCC=C12,/,/,/,/,0.4,/,/
CC1CCCCN1Cc1c(C#N)c2ccccc2n1C (stereo not drawn),-57.3,20.8*,3.8,-21.4,3.8,3.0,1.8
NC(=O)c1cc([N+](=O)[O-])ccc1NCC1CCCCC1,-41.0,16.1*,4.9,-26.8,-0.8,15.8,6.6
O=C1c2cc([N+](=O)[O-])ccc2-c2cc(Br)c(N=C(NO)C(F)(F)F)cc21,-80.7,21.0*,6.3,-27.4,-7.3,19.1*,-0.2
SMILES,HTR5A inv ag,HTR5A ag,MOR-DOR ag-1,OPRM1-OPRD1 inv,m5-HT2A agonist,MOR-DOR ag-2,HTR5A ag conf
Cc1cc(-c2ccccc2C(=O)NC2CCCCC2)on1,-8.2,14.6*,2.8,-14.4,8.7,5.7,2.4
CN(CCc1ccccc1)C(=O)CC1C(=O)NCCN1Cc1ccccn1 (stereo not drawn),/,/,/,/,4.2,/,/
O=C(NN1C(=O)c2ccccc2C1=O)C1CC2CCC1C2 (stereo not drawn),-18.7,14.4*,0.9,-4.4,1.4,-0.3,-0.9
COC(=O)[C@@]12C[C@@H](CC(=O)NCCC(C)C)C(=O)N(Cc3ccccc3)C1=CCC(C)(C)C2,/,/,/,/,8.7,/,/
Cc1ccc(NC(=O)C/C(N)=N/OC(=O)c2ccccc2)cc1,-21.1,15.3*,9.2,-48.5,-2.5,5.8,1.7
Cc1cccc(NC(=O)N2CCC(NC(=O)C3CCCCC3)CC2)c1,-47.2,16.7*,-1.7,9.1,4.5,0.5,1.1
C[C@@]12CCC3[C@@](CCC4[C@@]3(C)CCC[C@@]4(C)C(=O)NC3CCCCC3)(CC1=O)C2 (stereo partly drawn),-9.4,-1.9,0.2,-1.2,4.2,/,/
CC(OC(=O)c1ccc(Cl)nc1)C(=O)Nc1ccc2c(c1)OCO2 (stereo not drawn),-53.1,19.1*,-2.9,11.9,8.5,1.1,2.2
C=CCN(C/C(=N\O)c1sc(C(=O)OCC)nc1C)c1cccc(Br)c1,-58.6,21.8*,7.5,-43.7,7.5,7.6,2.1
O=C(Nc1ccc(N2CCOCC2)cc1)C1CC1,6.4,-2.4,0.3,-1.8,-0.2,/,/
Oc1c(Br)cc(Br)cc1CNc1cccc2cccnc12,-1.1,15.9*,6.8,-34.9,-5.2,12.9,-3.4
CCOC(=O)N1CCC(c2cc(=O)n3[nH]ccc3n2)CC1,-19.9,7.1,-3.0,15.6,-1.5,/,/
COc1ccc(OC)c(NC(=O)C2CC(=O)N(c3ccccc3)C2)c1 (stereo not drawn),5.9,-1.6,-1.4,7.3,4.7,/,/
COc1ccc(C(=O)Nc2ccc(Nc3ccccc3)cc2)cc1[N+](=O)[O-],8.7,-2.3,0.8,-3.8,-3.6,/,/
COc1ccc(Cl)cc1Nc1nc(C)nc2c1nnn2Cc1ccccc1,-24.3,-3.8,5.2,-26.6,0.5,/,/
COc1ccc(C(CNc2ccc(C(F)(F)F)cn2)N(C)C)cc1OC (stereo not drawn),-55.9,18.8*,17.2,-138.5,2.1,-0.1,-5.4
COc1cccc(CNC(=O)CCc2nnc3ccc(NCCCN4CCCC4=O)nn23)c1,-15.5,17.4*,1.5,-8.2,-0.7,0.3,-0.4
CC(=O)NCCNc1nc2cc(-c3ccc(Cl)cc3C)sc2c(=O)n1C,/,/,/,/,-5.0,/,/
C=CCN(c1ccccc1OC)S(=O)(=O)c1cccc(C(=O)Nc2nnc(C3CC3)s2)c1,-28.2,11.3,0.1,-0.5,0.0,/,/
Cc1cc(C(F)F)nn1CC(=O)N1CCSCC1,5.7,16.0*,-2.0,10.3,3.9,1.2,0.4

# Screening data (PubChem BioAssay)
